In PubChem BioAssay (NCI):
This is part of a sample that, as a whole, favours compounds with a hit. Of some 83,000 tested, about 20% had one in any assay.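 Activity criterion: percent growth below 10, measured after cells in 96-well plates were exposed to a single compound concentration for 48 hours.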 Calls of active or inactive are those of the source.

Key:
Assay in all cases: NCI-60 one-dose screen, 48 h (100 = growth as untreated, 0 = no growth, -100 = all killed)
Settings in all cases: 10 µM unless noted
[1] = system: SK-MEL-2 melanoma
[2] = system: EKVX NSCLC
[3] = system: UO-31 renal
[4] = system: TK-10 renal
[5] = system: ACHN renal
[6] = system: CAKI-1 renal
[7] = system: A498 renal
[8] = system: CCRF-CEM leukemia
[9] = system: MOLT-4 leukemia
[10] = system: SR leukemia
[11] = system: RPMI-8226 leukemia
[12] = system: OVCAR-8 ovarian
[13] = system: OVCAR-5 ovarian
[14] = system: OVCAR-4 ovarian
[15] = system: SK-OV-3 ovarian
[16] = system: IGROV1 ovarian
[17] = system: OVCAR-3 ovarian
[18] = system: HS 578T breast
[19] = system: NCI/ADR-RES ovarian
[20] = system: SN12C renal

Measured: growth

COc1ccc2c(c1)c(-c1nc(-c3c[nH]c4c(Cl)nccc34)cs1)cn2C
inactive: [1] 108% | [2] 34.8% | [3] 90.8% | [4] 35.7% | [5] 85.4% | [6] 98.7% | [7] 94.7% | [8] 93.7% | [9] 85% | [10] 32.1% | [11] 78% | [12] 95.1% | [13] 57.4% | [14] 34% | [15] 78.6% | [16] 56.5% | [17] 47.9% | [18] 87.6% | [19] 95.5%

COC(=O)/C=C1/SC(=Nc2ccc([N+](=O)[O-])cc2)N(CCc2c[nH]c3ccccc23)C1=O
active: [9] -2.1% | [10] 1.73% | [11] 2.18%
inactive: [1] 68.1% | [2] 87.2% | [3] 48.8% | [4] 103% | [5] 64.6% | [6] 73.1% | [7] 78.2% | [12] 42% | [13] 112% | [14] 66.2% | [15] 105% | [16] 62% | [17] 43.1% | [18] 63.5% | [19] 66.9%

COC(=O)c1c2c(c(C)[n+]([O-])c1C)C(=O)C(NCCN1CCOCC1)=CC2=O
active: [17] 5.12%
inactive: [1] 78.2% | [2] 65.8% | [20] 59% | [3] 82.2% | [4] 111% | [5] 85.5% | [6] 73% | [9] 88.1% | [10] 66.9% | [11] 91.9% | [12] 61.7% | [13] 89.1% | [14] 35.4% | [15] 103% | [16] 63.4% | [18] 101% | [19] 91.7%

COc1ccc(S(=O)(=O)Nc2cc(Sc3cccc4cccnc34)c(O)c3ccccc23)cc1
active: [1] 5.09% | [5] 7.43% | [9] -4.51% | [10] 8.57% | [11] 5.31% | [12] 9.48% | [14] -99.4% | [16] 5.99% | [17] -81.8%
inactive: [2] 36.7% | [3] 27.4% | [4] 23.4% | [6] 20% | [7] 65.2% | [8] 13.4% | [13] 42.3% | [15] 50.7% | [18] 47.2% | [19] 11.1%

C=C[C@]1(C)C=C2CC[C@@H]3C(C)(C)C(=O)CC[C@@]3(C)[C@@H]2CC1
inactive: [1] 106% | [2] 101% | [3] 17.9% | [4] 98.7% | [5] 106% | [6] 84% | [8] 101% | [9] 109% | [10] 102% | [11] 98.3% | [12] 103% | [13] 111% | [14] 102% | [15] 111% | [16] 11.3% | [17] 109% | [18] 104% | [19] 110%

COCCn1cc(-c2csc(-c3cn(C)c4ccc(F)cc34)n2)c2cccnc21
inactive: [1] 72% | [2] 59% | [3] 64.2% | [4] 81.5% | [5] 78% | [6] 84% | [7] 36.3% | [8] 56% | [9] 56.7% | [10] 33.8% | [12] 71.3% | [13] 80.7% | [14] 47.8% | [15] 92.6% | [16] 93.9% | [17] 76% | [18] 63.1% | [19] 58.6%

Cc1ccc(C(=O)N(CCCN)[C@@H](c2nc3cc(Cl)ccc3c(=O)n2Cc2ccccc2)C(C)C)cc1
active: [1] -43% | [2] -7.16% | [3] 5.01% | [4] -33.5% | [5] -28.3% | [6] 4.04% | [7] -4.18% | [8] 1.72% | [9] -29.3% | [10] -32% | [11] -36.6% | [12] -11.7% | [13] -17.5% | [16] 8.41% | [17] -13.7% | [18] -12.8% | [19] -30.1%
inactive: [14] 33.3% | [15] 38.6%
